We go through 32 molecules from PubChem BioAssay (NCI).

The structures appear in SMILES notation. This is part of a sample that, as a whole, favours compounds with a hit. Of some 83,000 tested, about 20% had one in any assay.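 Plates (96-well) were seeded with cells, treated with compound at one concentration, and incubated for 48 hours before percent growth was determined.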 A number with no mark means an inactive call. The source made the active and inactive calls. Rule for the calls: active = growth percent below 10; inactive = the rest.

For this assay, the system named is SNB-75 CNS. In words: NCI-60 one-dose screen, 48 h (100 = growth as untreated, 0 = no growth, -100 = all killed). As to conditions: 10 µM unless noted.
As for `COc1ccc2c(c1)C(=Nc1cc(OC)c(OC)c(OC)c1)C(=O)N2`, the growth is 104%.

With `COc1cnc2c(c1)C(=O)c1c-2n(CCCn2ccnc2)c(=O)c2cc(F)ccc12`, the growth is 4.31% (active).

As for `C[C@]12CCC(=O)C=C1CCC1C2[C@@H](O)C[C@@]2(C)C1CC[C@]2(O)C(=O)COC(=O)CCC(=O)O` (some centres not stated), the growth was 123%.

For the molecule `C[C@@H]1[C@H]2[C@H](C=C3[C@@H]4CC[C@H]5Cc6nc7c(nc6C[C@]5(C)[C@H]4C[C@@H](O)[C@@]32C)C[C@@H]2CC[C@H]3C4=C[C@@H]5O[C@@]6(CC[C@](C)(CO)O6)[C@@H](C)[C@@]5(O)[C@@]4(C)[C@H](O)C[C@@H]3[C@@]2(C)C7)O[C@]12CCC(C)(C)O2`, the growth is -9.04% (active).

In the case of `CCOC(=O)/C=C1/SC(=Nc2ccc(C#N)cc2)N(Cc2ccco2)C1=O`, the growth was 83.3%.

Regarding `C[C@H](C(=O)N[C@@H](Cc1ccc(-c2ccccc2)cc1)C(=O)NC1CC(C)(C)NC(C)(C)C1)c1ccc(-c2ccccc2)c(F)c1`, the growth was 13.3%.

For `Nc1ccccc1C#Cc1ccccc1C#Cc1ccc(OCCCCCCOc2ccc(C#Cc3ccccc3C#Cc3ccccc3N)cc2)cc1`, the growth was 105%.

For `CCSc1nc(-c2ccco2)n2nc(-c3ccco3)cc2n1`, the growth was 83.2%.

For `CN(C)c1ccc(-c2nc3ncc(Br)cc3o2)cc1`, the growth is 103%.

Regarding `CN1CCN(c2nc3scc(-c4ccccc4)c3c(=O)[nH]2)CC1`, the growth was 88.4%.

For the molecule `CC(=O)OC1Oc2cc(C)c(C)cc2-c2oc(=O)c(-c3ccccc3)cc21` (configuration not stated), the growth was -1.15% (active).

`N#CC(C#N)C(C#N)C#N`: the growth is 82%.

Consider `CCOC(=O)c1sc(NC(=O)COc2cccc(/C=C3\CCc4cc(OC)ccc4C3=O)c2)nc1C`, for which the growth was 99.3%.

In the case of `COc1cnc2c(c1)C(=O)c1c-2n(CCCN2CCOCC2)c(=O)c2cc(F)ccc12`, the growth was -19.1% (active).

With `CCN1CC2=C(Nc3nc(SC)[nH]c(=O)c3C2c2cc(OC)c(OC)c(OC)c2)/C(=C/c2cc(OC)c(OC)c(OC)c2)C1` (configuration not stated), the growth was 92.2%.

In the case of `CCOC(=O)CCC(=O)O[C@H]1[C@H](O[C@@H]2[C@@H](C)[C@H](O[C@H]3C[C@@](C)(OC)[C@@H](O)[C@H](C)O3)[C@@H](C)C(=O)O[C@H](CC)[C@@](C)(O)[C@H](O)[C@@H](C)C(=O)[C@H](C)C[C@@]2(C)O)O[C@H](C)C[C@@H]1N(C)C`, the growth was 91.5%.

`CNCCCn1c2c(c3ccc(F)cc3c1=O)C(=O)c1cc(OC)cnc1-2`: the growth was -23.4% (active).

In the case of `NC(=NCCCCCCN=C(N)/N=C(\N)Nc1ccc(Cl)cc1)/N=C(\N)Nc1ccc(Cl)cc1`, the growth was -7.16% (active).

Consider `O=C1CSC(c2ccccc2Cl)N1c1nnc(Cn2nnc3ccccc32)o1` (configuration not stated), for which the growth is 81.6%.

As for `O=C(O)CCC(=O)OC[C@@H](NC(=O)C(Cl)Cl)[C@H](O)c1ccc([N+](=O)[O-])cc1`, the growth was 88%.

Turning to `COc1ccc(-c2cc(-c3nnc(SCC(=O)Nc4ccc(C(C)=O)cc4)n3-c3ccccc3)c3ccccc3n2)cc1OC`, the growth is 102%.

On to `C[C@H](C(=O)N[C@@H](Cc1ccc(-c2ccccc2)cc1)C(=O)NC1CC(C)(C)N(C)C(C)(C)C1)c1ccc(-c2ccccc2)c(F)c1`, for which the growth was -29% (active).

Turning to `O=C(O)C1C(c2ccccc2)c2ccccc2C(O)C1CO` (configuration not stated), the growth was 80.7%.

`CSc1nc(Nc2ccc(S(=O)(=O)Nc3ccon3)cc2)c(C#N)c(-c2ccc(Cl)cc2)n1`: the growth was 102%.

For the molecule `Cc1cc(C)c(C(=O)c2cccs2)c(C)c1`, the growth was 86.2%.

Regarding `COC(=O)C1(NC(=O)CNC(=O)OCc2ccccc2)CCCC1`, the growth is 88.4%.

For the molecule `Cc1cc(C)nc(NS(=O)(=O)c2ccc(Nc3nc4nc(SCc5ccccc5)nc(-c5ccc(O)cc5)c4c(=O)[nH]3)cc2)n1`, the growth was 88.3%.

Turning to `Nc1ccc(N=Nc2ccccc2)cc1[N+](=O)[O-]`, the growth was 73.3%.

Regarding `NS(=O)(=O)c1cc2c(cc1Cl)NC=NS2(=O)=O`, the growth was 96.3%.

In the case of `CCOC(=O)C1=CCC(n2cc(C)c(=O)[nH]c2=O)O1` (configuration not stated), the growth was 103%.

`C[C@@H]1C[C@@H]([C@@H](CC2CC(=O)NC(=O)C2)OC(=O)CC(=O)c2ccccc2)C(=O)[C@@H](C)C1`: the growth was 17.8%.

With `OCc1n(Cc2ccc3ccccc3c2)cc[n+]1Cc1ccc2ccccc2c1`, the growth is 34.8%.
